Results taken from PubChem BioAssay (NCATS).
Where “and” joins values, the source holds several entries; their conditions need not be identical. Equal values may be shown once. Inconclusive results are not listed. Where a structure was tested more than once in an assay, its records may differ in their call. Calls of active or inactive are those of the source. Unless noted, calls follow the shape of the dose curve; as a rule, active = well fitted inhibition curve with a large enough effect; inconclusive = small, poorly fitted or top-dose-only effect; inactive = flat fitted curve, though single readings scatter.

Legend:
[1] = Drug repurposing screens with cells derived from glioblastoma tumor samples (AID 1345199); conditions: GBM patient neurospheres viability, ATP luminescence, 48 h; also: nearly all actives have a fitted effect of over 40% in size; also: potency is read from the fitted curve at half-maximal effect; as to activity, negative = cell killing: % is scaled to controls: 0 for no effect and ±100 for the full control effect
Summary of the method: (§1)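 Four patient lines of CD133+ GBM neurospheres were screened at several concentrations; hits were retested in those lines plus three slower-growing GBM lines, using 48-hour treatment and ATP-based viability.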

[2] = system: astro; test: as above; conditions: viability, ATP luminescence, 48 h; series mostly up to 45.9 µM
Summary of the method: as §1

[3] = target: Nuclear receptor subfamily 1 group I member 2 (Rattus norvegicus) (UniProt Q9R1A7); test: qHTS assay for small molecule activators of the rat pregnane X receptor (rPXR) signaling pathway (AID 651751; call rule not given here; also: 0% is about no effect); conditions: rPXR reporter cells, luciferase (One-Glo), 24 h
Chain of Nuclear receptor subfamily 1 group I member 2 (Rattus norvegicus) (Q9R1A7 whole entry, looked up): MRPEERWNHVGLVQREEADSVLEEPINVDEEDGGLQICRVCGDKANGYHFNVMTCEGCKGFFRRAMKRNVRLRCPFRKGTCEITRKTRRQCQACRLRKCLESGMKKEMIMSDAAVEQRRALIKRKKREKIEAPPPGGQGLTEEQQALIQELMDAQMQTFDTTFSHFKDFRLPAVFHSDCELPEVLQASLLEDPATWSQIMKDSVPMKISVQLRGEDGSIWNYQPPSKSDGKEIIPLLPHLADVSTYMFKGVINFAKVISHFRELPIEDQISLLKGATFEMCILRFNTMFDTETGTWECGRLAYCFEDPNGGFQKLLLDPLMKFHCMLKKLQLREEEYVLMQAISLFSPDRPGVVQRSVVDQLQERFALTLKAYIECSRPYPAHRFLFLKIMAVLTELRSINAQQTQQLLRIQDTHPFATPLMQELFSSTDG

[4] = qHTS assay for small molecule activators of the human pregnane X receptor (PXR) signaling pathway (AID 720659; call rule not given here; also: 0% is about no effect); conditions: DPX-2 HepG2 CYP3A4-luciferase, 24 h; series mostly up to 92.3 µM
[5] = at 45.9 µM (top of the series), tumour line B
[6] = at 45.9 µM (top of the series), tumour line D
[7] = at 46 µM (top of the series), tumour line A
[8] = at 46.1 µM (top of the series), tumour line C
[9] = at 20 µM (top of the series), tumour line C
[10] = at 21.2 µM (top of the series), tumour line B
[11] = at 21.2 µM (top of the series), tumour line D
[12] = at 21.3 µM (top of the series), tumour line A

O=CC=O
inactive: activity, negative = cell killing [1, 5] 0.224% | activity, negative = cell killing [1, 6] -5.05% | activity, negative = cell killing [1, 7] -22.3% | activity, negative = cell killing [1, 8] 29.7% | Potency [2] | max response [3] -6.34% | outcome [4]

Oc1cc(Cl)c(Cl)cc1Cl
inactive: activity, negative = cell killing [1, 5] -12.6% | activity, negative = cell killing [1, 6] -21.4% | activity, negative = cell killing [1, 7] -39.7% | activity, negative = cell killing [1, 8] -1.02% | Potency [2] | max response [3] 6.93% and 2.63% | outcome [4]

CN(C)[C@H](Cc1ccccc1)c1ccccc1
inactive: activity, negative = cell killing [1, 5] -3.48% | activity, negative = cell killing [1, 6] -20.8% | activity, negative = cell killing [1, 8] -18.9% | Potency [2]
active: Potency ([1]; tumour line A) 20 µM

Clc1ccc(Cl)cc1
inactive: activity, negative = cell killing [1, 5] -3.79% | activity, negative = cell killing [1, 6] -0.0641% | activity, negative = cell killing [1, 7] -16.3% | activity, negative = cell killing [1, 8] -0.658% | Potency [2]

C[C@]12C=CC(=O)C=C1CC[C@@H]1[C@@H]2CC[C@]2(C)OC(=O)CC[C@@H]12
inactive: activity, negative = cell killing [1, 5] -3.73% | activity, negative = cell killing [1, 6] -7.84% | activity, negative = cell killing [1, 7] -28.6% | activity, negative = cell killing [1, 8] 1.2% | Potency [2]

CN(C)[C@@H]1C(=O)C(C(N)=O)=C(O)[C@@]2(O)C(=O)C3=C(O)c4c(O)ccc(Cl)c4[C@@](C)(O)[C@H]3C[C@@H]12
inactive: activity, negative = cell killing [1, 9] -1.9% | activity, negative = cell killing [1, 10] -17.1% | activity, negative = cell killing [1, 11] 7.37% | activity, negative = cell killing [1, 12] -17.5% | Potency [2]

CC1(C)[C@H](C=C(Cl)Cl)[C@H]1C(=O)OCc1c(F)c(F)cc(F)c1F
inactive: activity, negative = cell killing [1, 5] -3.56% | activity, negative = cell killing [1, 6] -11.5% | activity, negative = cell killing [1, 7] -26.8% | activity, negative = cell killing [1, 8] -13.8% | Potency [2]

Oc1cccc[c]1[Hg][Cl]
active: Potency ([1]; tumour line A) 0.398 µM | Potency ([1]; tumour line B) 0.562 µM | Potency ([1]; tumour line D) 1 µM | Potency [2] 2.82 µM
inactive: activity, negative = cell killing [1, 8] -98.2%

CCNCC(O)c1cccc(O)c1 (centres undefined)
inactive: activity, negative = cell killing [1, 9] 5.83% | activity, negative = cell killing [1, 10] -15.1% | activity, negative = cell killing [1, 11] -23% | activity, negative = cell killing [1, 12] -30.1% | Potency [2]

CCNC(C)Cc1cccc(C(F)(F)F)c1 (centres undefined)
inactive: activity, negative = cell killing [1, 5] -2.98% | activity, negative = cell killing [1, 6] -5.81% | activity, negative = cell killing [1, 7] -19.5% | activity, negative = cell killing [1, 8] -4.96% | Potency [2]

ClC=C(Cl)Cl
inactive: activity, negative = cell killing [1, 5] -0.797% | activity, negative = cell killing [1, 6] -16.6% | activity, negative = cell killing [1, 7] -33.6% | activity, negative = cell killing [1, 8] -1.4% | Potency [2] | max response [3] 1.22% and -1.96% | outcome [4]

C[C@H]1CC[C@]2(NC1)O[C@H]1C[C@H]3[C@@H]4CC[C@H]5C[C@@H](O)CC[C@]5(C)[C@H]4CC[C@]3(C)[C@H]1[C@@H]2C
inactive: activity, negative = cell killing [1, 5] -14.5% | activity, negative = cell killing [1, 6] -28.2% | activity, negative = cell killing [1, 8] -9.91% | Potency [2]
active: Potency ([1]; tumour line A) 8.91 µM

O=C1C[C@@H]2OCC=C3CN4CC[C@]56c7ccccc7N1[C@H]5[C@H]2[C@H]3C[C@H]46 (tested in a mixture with another compound)
inactive: activity, negative = cell killing [1, 5] -8.18% and -6.54% | activity, negative = cell killing [1, 6] -14.5% and -6.5% | activity, negative = cell killing [1, 8] 1.96% and -18.9% | Potency [2]
active: Potency ([1]; tumour line A) 20 µM

O=Cc1ccco1
inactive: activity, negative = cell killing [1, 5] -3.46% | activity, negative = cell killing [1, 6] 2.23% | activity, negative = cell killing [1, 7] -6.89% | activity, negative = cell killing [1, 8] -7% | Potency [2] | max response [3] 4.33% | outcome [4]

CCC1(c2ccccc2)C(=O)NC(=O)N(C)C1=O (centres undefined)
inactive: activity, negative = cell killing [1, 5] -7.4% | activity, negative = cell killing [1, 6] -10.2% | activity, negative = cell killing [1, 7] -23% | activity, negative = cell killing [1, 8] 7.87% | Potency [2]

CC(=O)O[C@H]1CC[C@@]2(C)C(=CC[C@@H]3[C@@H]2CC[C@]2(C)C(=O)CC[C@@H]32)C1
inactive: activity, negative = cell killing [1, 9] -28.7% | activity, negative = cell killing [1, 10] -3.53% | activity, negative = cell killing [1, 11] -21.5% | Potency [2]
active: Potency ([1]; tumour line A) 7.94 µM

C[C@@H](CO)NC(=O)[C@@H]1C=C2c3cccc4[nH]cc(c34)C[C@H]2N(C)C1
inactive: activity, negative = cell killing [1, 5] -4.28% | activity, negative = cell killing [1, 6] -4.71% | activity, negative = cell killing [1, 7] -21.2% | activity, negative = cell killing [1, 8] 15.8% | Potency [2]

O=C/C=C/c1ccccc1
inactive: activity, negative = cell killing [1, 5] 0.0687% | activity, negative = cell killing [1, 6] -9.63% | activity, negative = cell killing [1, 7] -23.4% | activity, negative = cell killing [1, 8] 1.48% | Potency [2] | max response [3] -2.3% and 9.18% | outcome [4]

c1csc(C2(N3CCCCC3)CCCCC2)c1
inactive: activity, negative = cell killing [1, 5] -10.4% | activity, negative = cell killing [1, 6] -7.27% | activity, negative = cell killing [1, 8] -24.6% | Potency [2]

O=C(OCCN1CCCCC1)C(O)(c1ccccc1)c1ccccc1
inactive: activity, negative = cell killing [1, 5] -11.1% | activity, negative = cell killing [1, 6] -8.82% | activity, negative = cell killing [1, 8] -26.9% | Potency [2]

c1ccc2sc(SNC3CCCCC3)nc2c1
inactive: activity, negative = cell killing [1, 5] -13.7% | activity, negative = cell killing [1, 6] -11.7% | activity, negative = cell killing [1, 8] -8.99% | Potency [2]

CC(Cc1ccccc1)NC=O (centres undefined)
inactive: activity, negative = cell killing [1, 5] -10.4% | activity, negative = cell killing [1, 6] 2.52% | activity, negative = cell killing [1, 8] -28.9% | Potency [2]

CC[N+](C)(CC)CCOC(=O)C(O)(c1ccccc1)c1ccccc1
inactive: activity, negative = cell killing [1, 5] -10.1% | activity, negative = cell killing [1, 6] -2.57% | activity, negative = cell killing [1, 7] -29.2% | Potency [2]

CCC1(CC)C(=O)NC(=O)N(C)C1=O
inactive: activity, negative = cell killing [1, 5] -3.71% | activity, negative = cell killing [1, 6] -23.6% | activity, negative = cell killing [1, 8] -31.1% | Potency [2]
